How the values were obtained:
Assay in all cases: PBM binding z-score (relative to random genomic background probes); higher = stronger binding; sequences stand for … in GC…GCGATTGACAGCGTAGAATGAAGG
[1] = tested on: FXR:RXRa (NR concentration 270 nM, RXRa partner concentration 90 nM)
How it was run: (§1)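 Probes were double-stranded and carried 34-nt variable regions with direct-repeat seeds, single-nucleotide variants, half-site ablations and random human genomic background sequences, printed on custom Agilent 4×180K protein-binding microarrays. Arrays were incubated 1 h with ligand-free nuclear receptor dimers in PBS pH 7.4, 2% milk, 0.02% Triton X-100, 1 mM DTT, 0.2 mg/mL BSA and 0.4 mg/ml salmon testes DNA. Antibodies against each partner (one per run) detected binding, and scanned fluorescence was regression-normalized. Binding z-scores use the random background probes as reference.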

[2] = tested on: LXRa:RXRa (NR concentration 270 nM, RXRa partner concentration 90 nM)
How it was run: as §1

[3] = tested on: LXRa homodimer (NR concentration 270 nM)
How it was run: as §1

[4] = tested on: LXRb:RXRa (NR concentration 270 nM, RXRa partner concentration 90 nM)
How it was run: as §1

[5] = tested on: LXRb homodimer (NR concentration 270 nM)
How it was run: as §1

[6] = tested on: PPARa:RXRa (NR concentration 270 nM, RXRa partner concentration 90 nM)
How it was run: as §1

[7] = tested on: PPARg:RXRa (NR concentration 180 nM, RXRa partner concentration 90 nM)
How it was run: as §1

[8] = tested on: PPARg:RXRa 270nM:90nM, anti-RXR (NR concentration 270 nM, RXRa partner concentration 90 nM)
How it was run: as §1

[9] = tested on: PPARg:RXRa 30nM:10nM, anti-RXR (NR concentration 30 nM, RXRa partner concentration 10 nM)
How it was run: as §1

[10] = tested on: PPARg:RXRa 90nM:30nM, anti-RXR (NR concentration 90 nM, RXRa partner concentration 30 nM)
How it was run: as §1

[11] = tested on: PPARg:RXRa DBDmut IVT, anti-RXR (DBD mutation: RXRa K156A/R161A, NR concentration 270 nM, RXRa partner concentration 90 nM)
How it was run: as §1

[12] = tested on: PPARg:RXRa IVT, anti-PPARg (NR concentration 270 nM, RXRa partner concentration 90 nM)
How it was run: as §1

[13] = tested on: PPARg DBDmut:RXRa IVT, anti-PPARg (DBD mutation: PPARg1 K132A/R137A, NR concentration 270 nM, RXRa partner concentration 90 nM)
How it was run: as §1

[14] = tested on: PPARg DBDmut IVT, anti-PPARg (DBD mutation: PPARg1 K132A/R137A, NR concentration 270 nM)
How it was run: as §1

[15] = tested on: PPARg homodimer (NR concentration 180 nM)
How it was run: as §1

[16] = tested on: PXR:RXRa (NR concentration 270 nM, RXRa partner concentration 90 nM)
How it was run: as §1

[17] = tested on: PXR homodimer (NR concentration 270 nM)
How it was run: as §1

[18] = tested on: RARa:RXR (NR concentration 270 nM, RXRa partner concentration 90 nM)
How it was run: as §1

[19] = tested on: RARa homodimer (NR concentration 270 nM)
How it was run: as §1

[20] = tested on: RARb:RXRa (NR concentration 270 nM, RXRa partner concentration 90 nM)
How it was run: as §1

Sequence | PBM binding z-score [1] | PBM binding z-score [2] | PBM binding z-score [3] | PBM binding z-score [4] | PBM binding z-score [5] | PBM binding z-score [6] | PBM binding z-score [7] | PBM binding z-score [8] | PBM binding z-score [9] | PBM binding z-score [10] | PBM binding z-score [11] | PBM binding z-score [12] | PBM binding z-score [13] | PBM binding z-score [14] | PBM binding z-score [15] | PBM binding z-score [16] | PBM binding z-score [17] | PBM binding z-score [18] | PBM binding z-score [19] | PBM binding z-score [20]
TCATATAGGTAAAAGGTGAATGTCGGTGTGGTAA | 1.81 | 1.79 | 0.481 | 1.93 | 0.156 | 5.2 | 8.83 | 8.55 | 8.35 | 9.06 | 5.52 | 5.08 | 1.42 | 1.7 | 1.98 | 1.71 | 0.679 | 2.97 | 1.84 | 1.86
CCTACCGGGCCATCAGGTCATTGATATCAACGTT | 1.4 | 1.26 | 1.91 | 1.66 | 0.209 | 1.93 | 0.875 | 1.59 | -0.00582 | 1.09 | 0.52 | 1.97 | -0.847 | -0.348 | 1.25 | 1.64 | 0.864 | 1.95 | 0.127 | 2.21
GCATATAGGTAATATAAGGTGAAAGTCCGATTGT | 1.9 | 3.31 | 0.295 | 1.14 | -0.277 | 1.81 | 1.55 | 1.24 | 0.669 | 1.16 | 3.84 | 3.32 | 1.58 | 0.946 | 0.929 | 0.702 | 0.375 | 1.78 | 0.541 | 0.618
CCAGCCAGGTGAAAGGTAACTCAGTCTGGTACGC | 0.269 | 0.156 | -0.445 | 0.354 | -1.15 | 3.65 | 6.97 | 6.34 | 5.76 | 7.61 | 2.75 | 3.85 | -0.331 | -0.965 | 1.03 | 0.479 | -0.522 | 1.32 | -0.603 | 0.935
CCTCGGAGGACAGTAGGTCAGAGCTGTCCGCTTT | 0.394 | 0.75 | -0.0267 | -0.0579 | -0.769 | 1.64 | 0.253 | 1.47 | -0.726 | 0.521 | 2.48 | 3.2 | -0.95 | -1.78 | 0.409 | 0.0704 | -0.598 | 0.582 | 0.337 | 1.97
CGTCAAAGTTCAACTAAGGTAACGCAAAGCACGC | 7.01 | 6.31 | 4.34 | 4.15 | 1.94 | 5.28 | 5.24 | 5.67 | 2.5 | 4.74 | 0.641 | 2.32 | 0.717 | 0.408 | 3.08 | 5.42 | 3.81 | 4.22 | 1.83 | 5.15
CATACTAGGTCACAGAGGTCAAAGTCCGTGCGTA | 6.69 | 6.83 | 7.84 | 6.16 | 2.94 | 6.09 | 8.98 | 7.72 | 5.14 | 7.44 | 7.7 | 8.21 | 1.7 | 0.913 | 4.99 | 6.49 | 11.3 | 6.62 | 2.6 | 5.27
GGAACGAGGGCATTCGAGTTGGTAGCATGGCGAT | 0.825 | 0.72 | -0.575 | -0.0954 | -1.08 | 1.06 | 0.508 | 0.442 | -0.573 | -0.227 | 3.06 | 2.06 | -0.924 | 0.13 | -0.0441 | 2.69 | 0.354 | 0.386 | -0.393 | 1.86
CCGACTCGGGCAAAGGTTACCATACTCAGTACGA | 1.22 | 1.83 | -0.0865 | 1.94 | -0.792 | 4.45 | 8.25 | 8.33 | 7.28 | 9.75 | 1.5 | 4.06 | -0.108 | -0.188 | 2.32 | 2.01 | -0.0786 | 3.12 | 0.537 | 2.04
ATAGGTAGGTTAGCTGGGGTCATTCAGACTAGGC | 4.92 | 5.76 | 2.97 | 4.81 | 1.29 | 4.82 | 2.59 | 3.65 | 1.45 | 2.69 | 2.88 | 2.9 | 1.18 | 0.716 | 3.23 | 6.38 | 4.41 | 5.88 | 1.73 | 3.2
TCGAGTAGGTTAGTCTGGGCATTCAGCCAACATA | -0.238 | -0.131 | -0.19 | -0.216 | -1.35 | 0.169 | -0.258 | 0.528 | 0.844 | 0.781 | 1.92 | 1.79 | -0.593 | -0.623 | -0.00252 | -0.302 | -0.724 | -0.271 | -0.668 | -0.185
ATCGAAAGGTAGTGAGGTGAGTATACAGAAAGGC | 0.0464 | -0.187 | 0.0161 | -0.247 | -0.154 | 0.153 | 0.582 | 0.0693 | 0.155 | 0.0111 | -0.75 | 0.597 | 0.685 | 1.02 | -0.358 | -0.273 | 0.226 | -0.126 | 0.18 | 0.322
CGAACTGGGTCAGAACAGGACAGTGAAGGATGAT | 0.455 | 0.381 | -0.423 | 0.0427 | -0.721 | 2.66 | 4.95 | 3.9 | 1.63 | 3.42 | 6.73 | 6.56 | 2.09 | 2.05 | 0.887 | 1.06 | -0.389 | 1.31 | 0.0168 | 2.23
TATACAGGGTCATAGGCCAGAGTACGAATGTCGA | 6.89 | 6 | 1.98 | 4.45 | 1.7 | 5.81 | 7.21 | 6.45 | 3.76 | 5.8 | 2.32 | 4.47 | 2.52 | 2.28 | 2.09 | 4 | 0.517 | 5.18 | 1.43 | 4.25

— the supplement of paper PMC6555819
